Laboratory results as given in PubChem BioAssay (NCI).
This is part of a sample that, as a whole, favours compounds with a hit. Of some 83,000 tested, about 20% had one in any assay.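 Interpretation: 100, growth as untreated; towards 0, rising growth inhibition; 0, no net growth; 0 to -100, cell death. Compounds scoring below 10 were considered active.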

Experiments:
Assay in all cases: NCI-60 one-dose screen, 48 h (100 = growth as untreated, 0 = no growth, -100 = all killed)
Settings in all cases: 10 µM unless noted
[1] = test system: T-47D breast
[2] = test system: BT-549 breast
[3] = test system: MDA-MB-435 melanoma
[4] = test system: SW-620 colon
[5] = test system: MCF7 breast
[6] = test system: HCT-116 colon
[7] = test system: HCC-2998 colon
[8] = test system: KM12 colon

Measured: growth

Cc1cccc(C)c1NC(=S)/N=C\c1c(O)[nH]c(=O)[nH]c1=O
inactive: [1] 104% | [2] 93.9% | [3] 107% | [4] 105% | [5] 93.6% | [6] 106% | [7] 102% | [8] 103%

Cc1onc(-c2ccccc2Cl)c1C(=O)Cl
inactive: [1] 99.5% | [2] 117% | [3] 95.3% | [4] 103% | [5] 89% | [6] 105% | [7] 102% | [8] 119%

Cc1ccc2[nH]c3ccccc3c2c1
inactive: [1] 93% | [2] 102% | [3] 101% | [4] 101% | [5] 104% | [6] 98.3% | [7] 100% | [8] 101%

Cc1cc(CC(=O)NCCO)n(CCO)c(=O)c1
inactive: [1] 84.1% | [2] 111% | [3] 107% | [4] 98% | [5] 102% | [6] 97.5% | [7] 103% | [8] 107%

O=C(O)C1CSC(c2ccccc2)N1 (stereo not given)
inactive: [1] 101% | [2] 104% | [3] 108% | [4] 95.2% | [5] 91.5% | [6] 101% | [7] 103% | [8] 101%

Cc1ccc(Cc2ccc(C)cc2)cc1
inactive: [1] 101% | [2] 91.2% | [3] 97.5% | [4] 102% | [5] 99.4% | [6] 107% | [7] 100% | [8] 99.4%

COC1(OC)C2(Cl)C(Cl)=C(Cl)C1(Cl)C1COCC12 (stereo not given)
inactive: [1] 96.2% | [2] 105% | [3] 99% | [4] 85.8% | [5] 101% | [6] 91.5% | [7] 105% | [8] 111%

Cn1c(=O)c2[nH]c(CC(=O)O)nc2n(C)c1=O
inactive: [1] 102% | [2] 107% | [3] 112% | [4] 108% | [5] 101% | [6] 104% | [7] 101% | [8] 105%

O=C(CCCl)OCCOc1ccccc1
inactive: [1] 96% | [2] 116% | [3] 110% | [4] 107% | [5] 92.1% | [6] 118% | [7] 108% | [8] 102%

CCCCCCCCNC(=O)C(C)C
inactive: [1] 95.2% | [2] 107% | [3] 102% | [4] 93.4% | [5] 92% | [6] 92.7% | [7] 115% | [8] 102%

CN(C)CCOC(=O)Nc1ccc(Cc2ccc(NC(=O)OCCN(C)C)cc2)cc1
inactive: [1] 105% [100 µM] | [2] 68.3% [100 µM] | [3] 76.4% [100 µM] | [4] 85.8% [100 µM] | [5] 44.9% [100 µM] | [6] 36.5% [100 µM] | [7] 46.2% [100 µM] | [8] 78.8% [100 µM]

Nc1ccc(F)cc1F
inactive: [1] 101% | [2] 103% | [3] 107% | [4] 106% | [5] 96% | [6] 88.5% | [7] 113% | [8] 108%

N#C/C(=C\NC(=S)N=Nc1c(O)[nH]c2ccccc12)c1nc2ccccc2s1
inactive: [1] 71.6% | [2] 101% | [3] 108% | [4] 93% | [5] 76% | [6] 92.3% | [7] 113% | [8] 102%

C=C1C(=O)C2CCC1C2 (stereo not given)
inactive: [1] 98.7% | [2] 93% | [3] 105% | [4] 101% | [5] 109% | [6] 105% | [7] 97% | [8] 96.5%

O=c1cc(Cl)nc2ccccn12
inactive: [1] 103% | [2] 107% | [3] 108% | [4] 105% | [5] 91.4% | [6] 99.6% | [7] 102% | [8] 96.6%
